Rows were chosen to be rich in hits. Some 12% of all compounds tested hit in one or more screens of this group.
VP16 counter: counter-screen for ROR gamma inhibitors: Gal4-VP16 reporter; Drosophila S2 Gal4-VP16 UAS-luciferase, luminescence, 20 h; Potency, µM (doses to about 53.6 µM), for inactives: at the highest dose activity, negative = inhibition, hits mostly inhibitors; 310,000 compounds, 3.5% hits; AID 2546;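 note: Gal4-VP16 expression switched on by copper sulfate through the metallothionein promoter; nearly all actives have a fitted effect of over 50% in size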
ALDH1A1 inh: inhibitors of human aldehyde dehydrogenase 1A1 | P00352 | Purified ALDH1A1, NADH fluorescence, propionaldehyde substrate | Potency, µM (doses to about 75.3 µM), inactives show at the highest dose activity, negative = inhibition, usual class: inhibitors | 220,000 compounds, 7.3% hits; active = well fitted inhibition curve with a large enough effect, not every such curve was filed as active; inconclusive = small, poorly fitted or top-dose-only effect, or another doubt; inactive = no such curve, though single readings can be large or run the other way;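 note: plate controls were no enzyme wells and a reference inhibitor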
RORg inh: blocks mouse ROR gamma transcriptional activity. 310,000 compounds, 5.4% hits. P51450. Potency, µM (highest dose often 53.6 µM), without a hit: top-dose activity change, negative = inhibition, most hits filed as inhibitors. Drosophila S2 Gal4-RORgamma UAS-luciferase reporter, 20 h; note: nearly all actives have a fitted effect of over 60% in size
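A Gal4/UAS one-hybrid system in insect cells: metallothionein-promoter Gal4–ROR gamma fusion plus Photinus luciferase reporter. Copper sulfate 700 uM final, 20 hr ambient incubation, luminescent detection after 10 min with reagent.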
Sfp PPTase inh: inhibitors of Bacillus subtilis Sfp phosphopantetheinyl transferase; Potency, µM, for the others: largest response in the series, negative = inhibition, most hits filed as inhibitors; 310,000 compounds, 3.5% hits; Biochemical Sfp PPTase activity, qHTS; AID 1490; Q9F4F7;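 note: the enzyme is Sfp with the accession as filed and its product quenches rhodamine fluorescence; 0% = enzyme reaction without inhibitor and -100% = no enzyme wells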
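Sfp 15 nM + cpd, 15 min RT; start w/ rhodamine-CoA 5 uM, BHQ-2-YbbR 12.5 uM (final); 50 mM Hepes pH 7.6, 10 mM MgCl2, 0.01% NP-40, 0.01% BSA; read 525/598 nm at 0 and 30 min.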
PLK1 PBD inh: PLK1 (human) polo-box domain binding inhibition | P53350 | Plk1 PBD binding of FITC phosphopeptide, fluorescence polarization | Potency, µM, without a hit: max response, negative = inhibition, hits mostly inhibitors | 360,000 compounds, 2.8% hits | AID 720504; note: series mostly up to about 57 µM; nearly all actives have a fitted effect of over 65% in size
Target sequence (P53350 whole entry, looked up, the tested form may be a part): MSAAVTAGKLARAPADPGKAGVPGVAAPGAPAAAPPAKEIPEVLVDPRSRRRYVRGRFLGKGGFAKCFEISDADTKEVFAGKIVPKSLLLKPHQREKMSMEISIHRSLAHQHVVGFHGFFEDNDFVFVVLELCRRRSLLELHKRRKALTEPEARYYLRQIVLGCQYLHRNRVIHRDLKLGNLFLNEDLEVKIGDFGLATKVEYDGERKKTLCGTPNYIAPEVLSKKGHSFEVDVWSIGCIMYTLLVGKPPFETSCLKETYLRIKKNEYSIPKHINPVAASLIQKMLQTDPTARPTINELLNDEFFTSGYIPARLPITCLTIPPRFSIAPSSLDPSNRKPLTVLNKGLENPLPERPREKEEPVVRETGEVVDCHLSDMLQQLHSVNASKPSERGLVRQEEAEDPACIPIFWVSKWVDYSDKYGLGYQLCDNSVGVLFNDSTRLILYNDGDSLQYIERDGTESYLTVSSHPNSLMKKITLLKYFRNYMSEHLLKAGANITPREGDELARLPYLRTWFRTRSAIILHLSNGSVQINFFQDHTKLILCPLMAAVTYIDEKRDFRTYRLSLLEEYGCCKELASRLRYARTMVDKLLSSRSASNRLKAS
* hit, by the source's call; [ ] = dose if it differs, or a comment. Unless noted, calls come from the whole dose curve; as a rule, active = well fitted curve in the direction sought with a large enough effect; inconclusive = small, poorly fitted or top-dose-only effect, or another doubt; inactive = no such curve, though single readings can be large; an effect the other way counts as inactive or inconclusive. Unless noted, % is set by controls: 0 for no effect and ±100 for the full control effect; potency is the fitted concentration of half-maximal effect.

`C[C@@H](O)[C@H]1C(=O)N2C(C(=O)O)=C(S[C@@H]3CN[C@H](CNS(N)(=O)=O)C3)[C@H](C)[C@H]12` gave VP16 counter 1%, RORg inh -14% and Sfp PPTase inh -27%.
Screening NC(N)=NS(=O)(=O)c1ccc(NC(=S)NC(=O)/C=C/c2ccco2)cc1 returned VP16 counter -5%, ALDH1A1 inh inconclusive, RORg inh 0%[10 µM], Sfp PPTase inh 5% and PLK1 PBD inh -9%.
For Cc1scc(C(=O)NNC(=S)NCC2CCCO2)c1C (stereo not given) the results were VP16 counter -24%, ALDH1A1 inh inconclusive, RORg inh 4.5µM*, Sfp PPTase inh 9% and PLK1 PBD inh -1%.
Screening O=C(O)CCC(=O)c1ccc2ccc3cccc4ccc1c2c34 returned VP16 counter 10µM*, ALDH1A1 inh inconclusive, RORg inh 11µM* and Sfp PPTase inh 10%.
`CCOc1ccc(/C=N/NC(=O)c2ccccc2NC(=O)c2ccc(OC)cc2)cc1` gave VP16 counter 7.1µM*, ALDH1A1 inh inconclusive, RORg inh 7.1µM*, Sfp PPTase inh 11% and PLK1 PBD inh -2%.
NC(=O)c1cc[n+](CC2=C(C(=O)O)N3C(=O)[C@@H](NC(=O)C(c4ccccc4)S(=O)(=O)[O-])[C@H]3SC2)cc1 (stereo not given in full) was read as VP16 counter -10%, ALDH1A1 inh 7%, RORg inh -15%, Sfp PPTase inh 11% and PLK1 PBD inh 4.7µM*.
For Cc1cc(NC(=O)CCN2C(=O)C3C4CCC(C4)C3C2=O)cc(C)c1Br (stereo not given) the results were VP16 counter -5%, ALDH1A1 inh inconclusive, RORg inh 1%, Sfp PPTase inh -25% and PLK1 PBD inh -9%.
For CCOC(=O)C1CCN(Cc2cccc(OC)c2)CC1 the results were VP16 counter 11%, ALDH1A1 inh 32µM*, RORg inh -15%, Sfp PPTase inh -19% and PLK1 PBD inh -7%.
Cn1nnnc1SCC(=O)NCc1cc([N+](=O)[O-])ccc1O was read as VP16 counter -3%, ALDH1A1 inh 2%, RORg inh 44%, Sfp PPTase inh 18% and PLK1 PBD inh -10%.
CC(C)COn1c(=S)[nH]c2ccccc2c1=O was read as VP16 counter 10µM*, ALDH1A1 inh inconclusive, RORg inh 2.2µM*, Sfp PPTase inh -9% and PLK1 PBD inh -7%.
`COc1ccc(-c2n(Cc3ccccc3)c3ccccc3[n+]2Cc2ccccc2)cc1` gave VP16 counter 5µM*, ALDH1A1 inh inconclusive, RORg inh 5.6µM*, Sfp PPTase inh -19% and PLK1 PBD inh -6%.
Screening CCCN1CCC(=O)N([C@H](CSc2ccc(OC)cc2)CC(C)C)CC1 returned VP16 counter 4%, RORg inh -23%, Sfp PPTase inh 9% and PLK1 PBD inh inconclusive.
Screening O=C(NCCN1C(=O)C2C3C=CC(C3)C2C1=O)Nc1ccc(Br)cc1 (stereo not given) returned VP16 counter -18%, ALDH1A1 inh 11µM*, RORg inh -2%, Sfp PPTase inh -12% and PLK1 PBD inh -7%.
`CC(C)(C)c1ccc(OCC(=O)O)c(Cl)c1` gave ALDH1A1 inh -13%[13.5 µM].
Cc1c(C(=O)N2CCCC2)nnn1-c1nonc1N was read as VP16 counter 0%, ALDH1A1 inh 25µM*, RORg inh -10%, Sfp PPTase inh 27% and PLK1 PBD inh -1%.
C=CCN1C(=O)S/C(=C/c2ccc(Sc3nc4ccccc4[nH]3)o2)C1=O was read as VP16 counter inconclusive, ALDH1A1 inh 10µM*, RORg inh 28%[10 µM], Sfp PPTase inh 0% and PLK1 PBD inh -8%.
CC1=NN(c2ccccc2)C(=O)C1C(=O)c1ccc(Cl)cc1 (stereo not given) was read as VP16 counter inconclusive, ALDH1A1 inh -3%, RORg inh 11µM*, Sfp PPTase inh 11% and PLK1 PBD inh -7%.
[N-]=[N+]=Nc1ccc(C(=O)CSC[C@H](NC(=O)CC[C@H](N)C(=O)O)C(=O)NCC(=O)O)cc1 was read as ALDH1A1 inh 7%.
`COc1ccc(C(=O)Nc2ccc(S(=O)(=O)N3CCCCC3C)cc2)c(OC)c1OC` (stereo not given) gave VP16 counter -8%, ALDH1A1 inh 18µM*, RORg inh 33%, Sfp PPTase inh inconclusive and PLK1 PBD inh -9%.
`Cc1cccc(CN2CCN(C3CN(Cc4ccc([N+](=O)[O-])cc4)S(=O)(=O)C3)CC2)c1` (stereo not given) gave PLK1 PBD inh -1%.
For C#CCCCCCCCCCCCc1ccco1 the results were VP16 counter -3%, ALDH1A1 inh 20µM*, RORg inh -3% and Sfp PPTase inh -21%.
For Cc1ccc(C(=O)Nc2ccccc2N2CCOCC2)c(C)c1 the results were ALDH1A1 inh 13%.
O=C(N/C(=C/c1ccc(F)cc1)C(=O)N1CCOCC1)c1ccco1 was read as PLK1 PBD inh 6%.
`COc1ccc(-c2csc(Nc3cccc(C)n3)n2)cc1` gave VP16 counter inconclusive, RORg inh inconclusive, Sfp PPTase inh -2% and PLK1 PBD inh inconclusive.
`CCOCCCNS(=O)(=O)c1ccc(NC(=O)c2ccc(OC)c([N+](=O)[O-])c2)cc1` gave VP16 counter 1%, ALDH1A1 inh inconclusive, RORg inh -10%, Sfp PPTase inh 17% and PLK1 PBD inh 3.4µM*.
`CCOC(=O)CSc1nnc(-c2ccc(OC)cc2OC)o1` gave VP16 counter inconclusive, ALDH1A1 inh 1%, RORg inh 8.9µM*, Sfp PPTase inh 7% and PLK1 PBD inh -5%.
For CC(=O)NC(c1cccc(F)c1)c1nc(/C=C/c2ccccc2)cs1 (stereo not given) the results were PLK1 PBD inh -11%.
Screening COc1ccc(CC(=O)OCC(=O)NC(=O)NC(C)C)cc1 returned VP16 counter 19%, ALDH1A1 inh -15%, RORg inh 6%, Sfp PPTase inh 14% and PLK1 PBD inh -1%.
`CN1CCN(C(=S)Nc2ccc(S(N)(=O)=O)cc2)CC1` gave VP16 counter -1%, ALDH1A1 inh -9%, RORg inh -12%, Sfp PPTase inh 22µM* and PLK1 PBD inh 27µM*.
`O=C(Nc1nc2c(s1)COc1ccccc1-2)c1cccs1` gave VP16 counter 5%, ALDH1A1 inh inconclusive, RORg inh inconclusive, Sfp PPTase inh -17% and PLK1 PBD inh -23%.
Screening CN(Cc1ccccc1F)C(=O)CN1CCN(S(=O)(=O)c2ccc3c(c2)OCCCO3)CC1 returned PLK1 PBD inh -17%.

High-throughput results (PubChem)
